The full data set covers some 7,900 targets. This sample favours those with a hit. About 0.6% of all pairs of compound and target were hits. Unmarked numbers belong to inactive results.

40 targets from the supplement of paper PMC10849652 can be followed below.

UniProt P39880, sequence (P39880 whole entry, looked up): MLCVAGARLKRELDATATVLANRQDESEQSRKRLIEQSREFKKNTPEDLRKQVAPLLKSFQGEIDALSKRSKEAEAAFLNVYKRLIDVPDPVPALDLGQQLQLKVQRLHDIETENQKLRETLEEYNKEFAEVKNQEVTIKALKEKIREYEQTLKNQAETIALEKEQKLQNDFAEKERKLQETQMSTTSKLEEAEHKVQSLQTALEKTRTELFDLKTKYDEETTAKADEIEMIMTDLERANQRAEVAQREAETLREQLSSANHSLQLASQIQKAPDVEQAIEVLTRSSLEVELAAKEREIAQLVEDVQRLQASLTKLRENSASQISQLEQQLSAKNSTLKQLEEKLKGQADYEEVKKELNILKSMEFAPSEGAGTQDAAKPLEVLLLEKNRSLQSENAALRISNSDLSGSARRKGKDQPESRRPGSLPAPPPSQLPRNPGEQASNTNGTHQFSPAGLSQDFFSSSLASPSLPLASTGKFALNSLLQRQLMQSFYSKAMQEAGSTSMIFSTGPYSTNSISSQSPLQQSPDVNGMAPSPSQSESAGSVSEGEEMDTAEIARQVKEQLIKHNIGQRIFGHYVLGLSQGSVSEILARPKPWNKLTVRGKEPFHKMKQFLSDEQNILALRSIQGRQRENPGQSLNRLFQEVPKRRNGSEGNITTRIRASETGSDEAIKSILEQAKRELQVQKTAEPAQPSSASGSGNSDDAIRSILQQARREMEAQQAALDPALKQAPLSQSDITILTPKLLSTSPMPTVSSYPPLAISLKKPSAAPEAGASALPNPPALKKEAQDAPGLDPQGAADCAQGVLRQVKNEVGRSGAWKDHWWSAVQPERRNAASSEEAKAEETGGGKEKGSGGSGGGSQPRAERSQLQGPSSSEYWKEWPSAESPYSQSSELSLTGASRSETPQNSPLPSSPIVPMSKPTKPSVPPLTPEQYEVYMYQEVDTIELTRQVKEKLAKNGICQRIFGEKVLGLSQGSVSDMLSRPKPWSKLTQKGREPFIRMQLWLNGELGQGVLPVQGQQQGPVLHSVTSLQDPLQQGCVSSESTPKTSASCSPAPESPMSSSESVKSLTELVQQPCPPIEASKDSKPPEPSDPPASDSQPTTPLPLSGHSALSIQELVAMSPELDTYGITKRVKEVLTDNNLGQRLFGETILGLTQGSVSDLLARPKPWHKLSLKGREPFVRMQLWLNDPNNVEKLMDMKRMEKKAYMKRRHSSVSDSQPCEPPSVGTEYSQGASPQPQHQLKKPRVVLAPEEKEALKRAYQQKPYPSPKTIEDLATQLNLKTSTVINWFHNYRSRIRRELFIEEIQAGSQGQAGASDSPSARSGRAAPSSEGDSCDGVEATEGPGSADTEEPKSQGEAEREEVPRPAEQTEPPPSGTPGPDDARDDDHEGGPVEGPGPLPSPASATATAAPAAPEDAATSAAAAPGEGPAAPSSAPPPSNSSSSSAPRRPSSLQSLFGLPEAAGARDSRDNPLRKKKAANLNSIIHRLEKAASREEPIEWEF
UniProt Q96CS3, sequence (Q96CS3 whole entry, looked up): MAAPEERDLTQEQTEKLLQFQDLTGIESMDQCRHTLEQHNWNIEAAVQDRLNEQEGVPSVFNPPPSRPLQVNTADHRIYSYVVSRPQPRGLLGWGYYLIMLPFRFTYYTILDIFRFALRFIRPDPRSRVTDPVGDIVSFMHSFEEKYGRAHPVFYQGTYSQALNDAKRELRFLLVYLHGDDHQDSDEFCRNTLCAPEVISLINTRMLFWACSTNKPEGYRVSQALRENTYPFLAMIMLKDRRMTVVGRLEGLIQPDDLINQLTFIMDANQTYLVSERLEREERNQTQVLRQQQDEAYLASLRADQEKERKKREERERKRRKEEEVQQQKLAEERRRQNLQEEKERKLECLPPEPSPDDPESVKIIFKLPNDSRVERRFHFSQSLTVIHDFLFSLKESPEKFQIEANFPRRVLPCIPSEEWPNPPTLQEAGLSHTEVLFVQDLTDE
UniProt P50570, sequence (P50570 whole entry, looked up): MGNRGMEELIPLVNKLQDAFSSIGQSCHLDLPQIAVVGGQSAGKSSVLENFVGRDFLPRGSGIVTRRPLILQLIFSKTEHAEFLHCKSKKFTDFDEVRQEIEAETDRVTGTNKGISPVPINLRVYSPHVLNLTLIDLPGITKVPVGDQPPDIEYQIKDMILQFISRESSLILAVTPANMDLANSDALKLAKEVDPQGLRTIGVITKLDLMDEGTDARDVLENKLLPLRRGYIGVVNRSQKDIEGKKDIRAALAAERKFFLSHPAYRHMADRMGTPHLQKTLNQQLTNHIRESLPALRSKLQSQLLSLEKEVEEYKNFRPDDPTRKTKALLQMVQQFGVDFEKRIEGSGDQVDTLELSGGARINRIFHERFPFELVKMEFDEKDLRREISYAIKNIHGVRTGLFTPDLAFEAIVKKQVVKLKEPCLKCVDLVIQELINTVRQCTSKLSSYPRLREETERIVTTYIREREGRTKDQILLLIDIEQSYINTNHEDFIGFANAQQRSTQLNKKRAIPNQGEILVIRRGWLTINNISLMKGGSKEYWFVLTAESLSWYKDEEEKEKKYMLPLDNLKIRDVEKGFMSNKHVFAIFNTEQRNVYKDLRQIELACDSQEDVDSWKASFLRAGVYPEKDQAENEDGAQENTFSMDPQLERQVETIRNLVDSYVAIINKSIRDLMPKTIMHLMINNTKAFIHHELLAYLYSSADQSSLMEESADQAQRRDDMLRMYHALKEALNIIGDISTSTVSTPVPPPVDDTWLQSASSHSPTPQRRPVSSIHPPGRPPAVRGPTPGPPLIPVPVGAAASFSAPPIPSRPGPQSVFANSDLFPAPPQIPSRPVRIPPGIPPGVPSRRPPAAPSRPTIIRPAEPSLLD
UniProt Q15392, sequence (Q15392 whole entry, looked up): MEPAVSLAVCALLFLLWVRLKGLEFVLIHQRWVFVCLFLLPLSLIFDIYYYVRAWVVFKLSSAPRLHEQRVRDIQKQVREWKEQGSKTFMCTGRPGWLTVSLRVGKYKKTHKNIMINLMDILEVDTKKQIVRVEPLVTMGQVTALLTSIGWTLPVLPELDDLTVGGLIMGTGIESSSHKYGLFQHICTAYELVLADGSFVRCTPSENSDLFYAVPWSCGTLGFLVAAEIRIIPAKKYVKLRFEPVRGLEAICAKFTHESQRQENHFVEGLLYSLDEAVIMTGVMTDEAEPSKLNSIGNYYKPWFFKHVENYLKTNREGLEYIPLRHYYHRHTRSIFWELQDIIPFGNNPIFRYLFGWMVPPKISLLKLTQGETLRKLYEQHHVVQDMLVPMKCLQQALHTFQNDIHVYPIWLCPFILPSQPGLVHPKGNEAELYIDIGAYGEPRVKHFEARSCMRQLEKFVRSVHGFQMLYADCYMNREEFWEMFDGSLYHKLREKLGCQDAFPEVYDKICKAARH
UniProt Q9UK59, sequence (Q9UK59 whole entry, looked up): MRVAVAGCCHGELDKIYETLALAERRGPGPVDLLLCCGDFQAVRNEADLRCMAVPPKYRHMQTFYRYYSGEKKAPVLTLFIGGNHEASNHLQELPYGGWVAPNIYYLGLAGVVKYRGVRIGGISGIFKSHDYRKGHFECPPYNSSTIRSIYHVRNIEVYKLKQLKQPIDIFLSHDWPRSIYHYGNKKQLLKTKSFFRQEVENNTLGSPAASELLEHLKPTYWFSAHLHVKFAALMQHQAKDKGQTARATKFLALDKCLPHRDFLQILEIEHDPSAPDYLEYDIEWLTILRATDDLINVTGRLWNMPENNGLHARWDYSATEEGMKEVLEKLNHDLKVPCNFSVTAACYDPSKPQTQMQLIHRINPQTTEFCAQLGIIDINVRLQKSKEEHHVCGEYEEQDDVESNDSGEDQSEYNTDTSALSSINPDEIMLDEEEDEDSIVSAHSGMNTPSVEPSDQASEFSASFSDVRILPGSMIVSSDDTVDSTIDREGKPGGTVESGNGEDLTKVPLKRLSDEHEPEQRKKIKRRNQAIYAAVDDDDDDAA
UniProt P39656, sequence (P39656 whole entry, looked up): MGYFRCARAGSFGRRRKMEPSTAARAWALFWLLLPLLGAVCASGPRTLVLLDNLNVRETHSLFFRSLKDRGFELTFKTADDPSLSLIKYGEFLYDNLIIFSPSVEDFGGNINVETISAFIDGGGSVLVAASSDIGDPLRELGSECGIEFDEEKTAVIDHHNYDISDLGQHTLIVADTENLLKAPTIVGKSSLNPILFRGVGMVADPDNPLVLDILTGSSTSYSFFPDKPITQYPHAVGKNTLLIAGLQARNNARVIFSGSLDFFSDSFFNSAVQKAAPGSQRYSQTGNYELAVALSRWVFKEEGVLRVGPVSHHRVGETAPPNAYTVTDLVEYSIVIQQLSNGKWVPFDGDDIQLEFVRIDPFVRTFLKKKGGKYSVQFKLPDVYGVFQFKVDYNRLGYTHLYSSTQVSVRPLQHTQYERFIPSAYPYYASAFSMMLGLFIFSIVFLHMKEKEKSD
UniProt Q5NDL2, sequence (Q5NDL2 whole entry, looked up): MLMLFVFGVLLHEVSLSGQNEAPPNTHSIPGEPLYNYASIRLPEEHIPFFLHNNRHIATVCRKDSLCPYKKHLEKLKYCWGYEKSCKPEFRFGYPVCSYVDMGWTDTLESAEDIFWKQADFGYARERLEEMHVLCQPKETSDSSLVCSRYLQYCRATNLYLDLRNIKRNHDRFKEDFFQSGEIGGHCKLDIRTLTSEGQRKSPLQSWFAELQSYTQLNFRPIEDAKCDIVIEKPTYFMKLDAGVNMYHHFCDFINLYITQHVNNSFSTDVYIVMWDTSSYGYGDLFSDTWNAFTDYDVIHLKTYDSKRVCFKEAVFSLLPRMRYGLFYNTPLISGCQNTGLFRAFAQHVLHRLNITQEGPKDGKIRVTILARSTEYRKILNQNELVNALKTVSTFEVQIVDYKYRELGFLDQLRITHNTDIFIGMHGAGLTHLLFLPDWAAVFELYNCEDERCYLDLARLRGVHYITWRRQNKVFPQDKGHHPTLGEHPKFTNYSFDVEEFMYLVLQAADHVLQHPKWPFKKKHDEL
UniProt Q9H773, sequence (Q9H773 whole entry, looked up): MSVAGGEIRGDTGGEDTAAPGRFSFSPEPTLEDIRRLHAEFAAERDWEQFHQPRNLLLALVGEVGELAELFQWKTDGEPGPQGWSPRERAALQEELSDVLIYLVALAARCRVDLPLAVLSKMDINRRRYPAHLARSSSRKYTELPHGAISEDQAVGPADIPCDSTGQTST

Compound in one assay: CS(=O)(=O)CCNCc1ccc(-c2ccc3ncnc(Nc4ccc(OCc5cccc(F)c5)c(Cl)c4)c3c2)o1 [lapatinib]
The experiment in a line: log2 fold change, soluble protein after heating vs DMSO (PISA); higher = thermal stabilisation; K562 cells, 10 uM, 30 min; active = over 0.2 and 3.5 SD of the protein, either way, in both replicates (recomputed). An outline of the steps:
(§1)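 K562 cells at 2×10^6 cells/mL were exposed to 10 μM compound for 30 min, then aliquots were heated for 3 min across 48°C-58°C, pooled, and extracted in PBS containing 0.5% NP-40 at 4°C. The supernatant after 21,000xg for 90 min was taken as soluble protein and measured by TMTpro 16plex LC-MS/MS with channel sums equalised. Thermal stability is reported relative to control samples, with values from duplicates. Fold changes are given on a log2 scale.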
For DNAJB12 (UniProt Q9NXW2), the log2 fold change is -0.033.

As for DHFR (UniProt P00374), the log2 fold change is -0.061.

For DFFB (UniProt O76075), the log2 fold change was -0.015.

On to EXOC5 (UniProt O00471), for which the log2 fold change was -0.028.

For DCTPP1 (UniProt Q9H773), the log2 fold change is -0.058.

Consider DHX40 (UniProt Q8IX18), for which the log2 fold change is 0.039.

Consider EOGT (UniProt Q5NDL2), for which the log2 fold change was 0.068.

Take DHCR7 (UniProt Q9UBM7): the log2 fold change was -0.009.

As for CUTA isoform 2 (UniProt O60888), the log2 fold change is 0.023.

As for ERLIN1 (UniProt O75477), the log2 fold change is 0.006.

In the case of EXOC1 (UniProt Q9NV70), the log2 fold change is -0.011.

Consider CUX1 isoform 2 (UniProt Q13948), for which the log2 fold change is 0.009.

Turning to DNM2 (UniProt P50570), the log2 fold change is -0.026.

On to DHRS7B (UniProt Q6IAN0), for which the log2 fold change was 0.109.

DIP2A (UniProt Q14689): the log2 fold change is -0.047.

On to FAM114A2 (UniProt Q9NRY5), for which the log2 fold change is -0.009.

FAF2 (UniProt Q96CS3): the log2 fold change is 0.029.

For ECH1 (UniProt Q13011), the log2 fold change was -0.011.

With DDOST (UniProt P39656), the log2 fold change was 0.019.

For the target DCAF6 isoform 3 (UniProt Q58WW2), the log2 fold change is 0.016.

With DHCR24 (UniProt Q15392), the log2 fold change was 0.711.

With DNAH11 (UniProt Q96DT5), the log2 fold change was 0.216.

In the case of DCAF13 (UniProt Q9NV06), the log2 fold change was 0.083.

Turning to CYBA (UniProt P13498), the log2 fold change is -0.034.

As to FADS1, A0A0A0MR51, the log2 fold change was 0.044.

On to DPP8 (UniProt Q6V1X1), for which the log2 fold change was -0.077.

For the target DDB1 (UniProt Q16531), the log2 fold change is -0.022.

CUX1 isoform 3 (UniProt P39880): the log2 fold change is 0.013.

Consider EHBP1L1 (UniProt Q8N3D4), for which the log2 fold change was 0.03.

Regarding EXOC7 (UniProt Q9UPT5), the log2 fold change was -0.031.

Regarding DHX36 (UniProt Q9H2U1), the log2 fold change was 0.025.

For DBR1 (UniProt Q9UK59), the log2 fold change is -0.021.

Turning to ERLIN2 (UniProt O94905), the log2 fold change was -0.019.

In the case of DAG1 (UniProt Q14118), the log2 fold change is -0.015.

Regarding EFL1 (UniProt Q7Z2Z2), the log2 fold change was -0.034.

On to DHRS3 (UniProt O75911), for which the log2 fold change is 0.065.

In the case of FAM160B1 (UniProt Q5W0V3), the log2 fold change is 0.009.

Take EHD2 (UniProt Q9NZN4): the log2 fold change is -0.06.

Consider DTWD1 (UniProt Q8N5C7), for which the log2 fold change is 0.044.

As to FAM177A1 isoform 2 (UniProt Q8N128), the log2 fold change was -0.018.

Compound in a further assay: CS(=O)(=O)N1CCN(Cc2cc3nc(-c4cccc5[nH]ncc45)nc(N4CCOCC4)c3s2)CC1 [pictilisib]
The assay is described as above. In short, it runs like this:
as §1
Consider DNAJB12 (UniProt Q9NXW2), for which the log2 fold change was -0.051.

In the case of DHFR (UniProt P00374), the log2 fold change is 0.039.

Regarding DFFB (UniProt O76075), the log2 fold change was -0.074.

In the case of EXOC5 (UniProt O00471), the log2 fold change was -0.055.

Regarding DCTPP1 (UniProt Q9H773), the log2 fold change is -0.05.

As to DHX40 (UniProt Q8IX18), the log2 fold change was -0.014.

For EOGT (UniProt Q5NDL2), the log2 fold change was 0.007.

As to DHCR7 (UniProt Q9UBM7), the log2 fold change is -0.115.

On to CUTA isoform 2 (UniProt O60888), for which the log2 fold change is -0.358.

For the target ERLIN1 (UniProt O75477), the log2 fold change is -0.107.

Consider EXOC1 (UniProt Q9NV70), for which the log2 fold change was -0.021.

As for CUX1 isoform 2 (UniProt Q13948), the log2 fold change is 0.018.

Consider DNM2 (UniProt P50570), for which the log2 fold change is 0.021.

For DHRS7B (UniProt Q6IAN0), the log2 fold change was -0.143.

Regarding DIP2A (UniProt Q14689), the log2 fold change was 0.103.

Take FAM114A2 (UniProt Q9NRY5): the log2 fold change is -0.02.

Turning to FAF2 (UniProt Q96CS3), the log2 fold change is 0.017.

On to ECH1 (UniProt Q13011), for which the log2 fold change was 0.033.

DDOST (UniProt P39656): the log2 fold change is -0.04.

In the case of DCAF6 isoform 3 (UniProt Q58WW2), the log2 fold change was 0.001.

DHCR24 (UniProt Q15392): the log2 fold change was 0.055.

DNAH11 (UniProt Q96DT5): the log2 fold change was 0.552.

Take DCAF13 (UniProt Q9NV06): the log2 fold change was -0.103.

CYBA (UniProt P13498): the log2 fold change is -0.047.

Consider FADS1, A0A0A0MR51, for which the log2 fold change was -0.092.

As for DPP8 (UniProt Q6V1X1), the log2 fold change is 0.022.

For the target DDB1 (UniProt Q16531), the log2 fold change was 0.025.

For CUX1 isoform 3 (UniProt P39880), the log2 fold change is 0.054.

Take EHBP1L1 (UniProt Q8N3D4): the log2 fold change was 0.217.

EXOC7 (UniProt Q9UPT5): the log2 fold change was -0.057.

Consider DHX36 (UniProt Q9H2U1), for which the log2 fold change was -0.038.

Regarding DBR1 (UniProt Q9UK59), the log2 fold change is -0.064.

Take ERLIN2 (UniProt O94905): the log2 fold change is -0.09.

As to DAG1 (UniProt Q14118), the log2 fold change is 0.115.

As for EFL1 (UniProt Q7Z2Z2), the log2 fold change is -0.016.

As to DHRS3 (UniProt O75911), the log2 fold change was 0.019.

In the case of FAM160B1 (UniProt Q5W0V3), the log2 fold change is -0.009.

Consider EHD2 (UniProt Q9NZN4), for which the log2 fold change is -0.051.

In the case of DTWD1 (UniProt Q8N5C7), the log2 fold change was 0.124.

Take FAM177A1 isoform 2 (UniProt Q8N128): the log2 fold change is 0.
